Test results reported in PubChem BioAssay AID588342 (National Center for Advancing Translational Sciences (NCATS), 2011).
Out of some 360,000 compounds screened, about 25,000 (6.9%) were called active. Another 9% or so got no clear call; they are omitted. The sample holds actives, similar compounds and a random draw of the others, so the mix is not that of the screen. Values without a mark were called inactive. Calls follow the shape of the dose curve; as a rule, active = well fitted inhibition curve with a large enough effect; inconclusive = small, poorly fitted or top-dose-only effect; inactive = flat fitted curve, though single readings scatter.

Molecular target: Luciferin 4-monooxygenase (Photinus pyralis) (UniProt P08659)
Experiment: qHTS profiling assay for firefly luciferase inhibitor/activator using purifed enzyme and Km concentrations of substrates (counterscreen for miR-21 project); also: nearly all actives have a fitted effect of over 55% in size;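 as to activity change, negative = inhibition: plate controls were vehicle for no effect and reference inhibitor for full effect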
Conditions: purified FLuc, luminescence inhibition; series mostly up to 57.5 µM; activity change, negative = inhibition: at the top concentration
Summary of the method: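 Purified P. pyralis luciferase, 10 nM final, with Km-level 10 uM D-luciferin and 10 uM ATP in 50 mM Tris acetate pH 7.5, 10 mM Mg acetate, 0.01% Tween-20, 0.05% BSA; 6-point qHTS titration about 60 µM downward; luminescence read.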
Potency is read from the fitted curve at half-maximal effect.

Luciferin 4-monooxygenase (Photinus pyralis), sequence (P08659 whole entry, looked up): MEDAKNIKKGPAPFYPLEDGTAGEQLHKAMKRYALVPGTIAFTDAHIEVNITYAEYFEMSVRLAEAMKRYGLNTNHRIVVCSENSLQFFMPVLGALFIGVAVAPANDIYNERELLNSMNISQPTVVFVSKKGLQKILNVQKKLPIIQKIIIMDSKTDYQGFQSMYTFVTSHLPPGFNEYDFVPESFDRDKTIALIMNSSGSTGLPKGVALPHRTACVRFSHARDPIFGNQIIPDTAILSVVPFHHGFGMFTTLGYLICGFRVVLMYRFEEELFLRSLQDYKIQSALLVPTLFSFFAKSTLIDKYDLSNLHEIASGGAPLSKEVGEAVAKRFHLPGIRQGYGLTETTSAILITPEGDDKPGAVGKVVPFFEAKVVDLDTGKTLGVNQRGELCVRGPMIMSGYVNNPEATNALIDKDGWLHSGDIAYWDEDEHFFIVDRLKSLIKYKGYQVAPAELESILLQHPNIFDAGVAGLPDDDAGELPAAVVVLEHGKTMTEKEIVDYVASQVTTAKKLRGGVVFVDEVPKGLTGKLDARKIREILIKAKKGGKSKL

| Compound | activity change, negative = inhibition [%] | Potency |
| --- | --- | --- |
| NC(=O)c1c(Nc2nc3c(F)cccc3s2)sc2c1CCCC2 | -11.7 | – |
| CS/C(=C\C(=O)c1ccco1)Nc1ccccc1Cl | – | 3.79 µM (active) |
| COc1ccc(/C=C(\C#N)C(=O)OCC(=O)N(C)C2CCS(=O)(=O)C2)cc1 (configuration not stated) | -1.11 | – |
| CCC[C@H]1CCCC/C=C\CCCC(=O)OCCN1C(=O)OC(C)(C)C | 1.02 | – |
| Cc1ccc2nc(Nc3ccccc3)cc(C)c2c1 | – | 23.9 µM (active) |
| Cn1c2cc(B(O)O)sc2c2cnn(Cc3ccccc3F)c(=O)c21 | -0.41 | – |
| O=C(CSc1cccc[n+]1[O-])c1ccc(-c2ccccc2)cc1 | – | 19 µM (active) |
| Cc1ccc(C(=O)CSc2nc3ccccc3c(=O)n2N)o1 | – | 12 µM (active) |
| Cc1ccc(-n2cc3ccc([N+](=O)[O-])cc3n2)cc1 | – | 0.953 µM (active) |
| Cc1ccc(NC(=O)Nc2sc3nc4n(c(=O)c3c2C)CCC(C)CC4)c(Cl)c1 (configuration not stated) | 2.26 | – |
| Oc1ccc(-c2nc3ccc(Cl)cn3c2Nc2ccc3c(c2)OCO3)cc1 | -17.2 | – |
| N=C1/C(=C/c2cccn2-c2cccc([N+](=O)[O-])c2)C(=O)N=C2SC=CN12 | 4.38 | – |
| C=C(C)CNc1cc(S(=O)(=O)N2CCOCC2)ccc1Oc1ccccc1 | -9.91 | – |
| CCc1cccc(C)c1NS(=O)(=O)c1ccc(-c2cc(C)no2)s1 | -0.558 | – |
| O=C(NCCS(=O)(=O)N1CCN(c2ccc(F)cc2)CC1)c1ccccc1Br | -0.513 | – |
| Cc1ccc(-c2cn3cc(C)ccc3n2)cc1 | – | 0.107 µM (active) |
| Cc1noc(/C=C/N(C)C)c1S(=O)(=O)N1CCCC(C(=O)Nc2cccc(F)c2)C1 (configuration not stated) | -2.85 | – |
| O=C(Nc1cccnc1)c1cc(Cl)ccc1Cl | 5.5 | – |
| CCOC(=O)c1c(C)n(S(=O)(=O)c2ccc(C)cc2C)c2ccc(NS(=O)(=O)c3ccc(C)cc3C)cc12 | -3.23 | – |
| O=C(Nc1ncccc1O)c1ccc(S(=O)(=O)N2CCCCCC2)cc1 | -4.16 | – |
| COc1cccc(/C=C/C(=O)Nc2ccc3c(c2)OCCO3)c1 | – | 0.757 µM (active) |
| Cc1ccnc(NC(=O)CCCOc2ccccc2)c1 | 3.66 | – |
| O=c1c2ccccc2nc2n1C(CSc1ccc(Cl)cc1)CN2 (configuration not stated) | 4.01 | – |
| O=C(CSc1nc2ccccc2[nH]1)Nc1nc(-c2ccccc2)c(-c2ccccc2)o1 | -1.43 | – |
| CS(=O)(=O)c1ccc2c(c1)SC1=NC(=O)/C(=C/c3ccco3)C(=N)N12 | – | 10.7 µM (active) |
| OCCNc1nc(Nc2ccc(Cl)c(Cl)c2)nc2ccccc12 | – | 6.01 µM (active) |

| Compound | activity change, negative = inhibition [%] | Potency |
| --- | --- | --- |
| CSCCC(NC(=O)c1ccccc1)C(=O)N1CCN(Cc2ccc(Cl)cc2)CC1 (configuration not stated) | 4.35 | – |
| CCc1ccc(CNC(=O)C2CCN(c3nn4cc(-c5ccc(F)cc5)nc4s3)CC2)cc1 | 1.26 | – |
| CC(/C=C/c1ccco1)=N/NC(=O)C1COc2ccccc2O1 (configuration not stated) | -20.5 | – |
| CCc1ccccc1NC(=O)c1sc2nc3c(cc2c1N)CN(Cc1ccccc1)CC3 | -6 | – |
| COc1ccc(-c2cc(C(F)(F)F)nc(SCC(=O)N(C)Cc3ccccc3)n2)cc1OC | -5.79 | – |
| CN(Cc1ccccc1)C(=O)c1cn(C)c2ccc(S(=O)(=O)N3CCCCC3)cc2c1=O | -4.69 | – |
| CN1CCN(c2oc(-c3ccc(COc4ccc(Cl)cc4)o3)nc2C#N)CC1 | -1.14 | – |
| COC(=O)c1ccc(NC(=O)c2ccco2)cc1 | – | 15.1 µM (active) |
| COc1ccc([C@H]2CC(=O)C=C(/C=C/c3ccc(Cl)cc3)C2)cc1 | -16.9 | – |
| COc1ccc2oc(=O)cc(-c3cc4ccccc4o3)c2c1 | 6.35 | – |
| COc1cccc(N2CCN(S(=O)(=O)c3ccc4c(c3)CCCN4C(C)=O)CC2)c1 | -5.49 | – |
| Cc1ccc(F)cc1NC(=O)CSCc1c(C)noc1C | 3.3 | – |
| Cc1ccc(-n2nc(N)c3c(=O)oc(N(C)C)nc32)cc1 | -1.16 | – |
| COc1ccc(S(=O)(=O)NCC(=O)NCc2cc(=O)n(C)c(=O)n2C)cc1F | 4.13 | – |
| CCOc1ccc(-c2nonc2NC(=O)c2oc3ccc(CC)cc3c2C)cc1 | -1.22 | – |
| O=C(Nc1ccc(Oc2ccccc2)cc1)c1ccco1 | – | 5.36 µM (active) |
| CC1CCCN(c2ccc(C(=O)NCCc3ccccc3)cn2)C1 (configuration not stated) | – | 7.57 µM (active) |
| CNC(=O)c1sc(NCc2ccccc2OC)nc1C | -3.58 | – |
| Cc1cc2c(=O)n(CC(=O)NCC(=O)Nc3ccc(C(C)C)cc3)cnc2s1 | 0.706 | – |
| COc1ccc(CCNC(=O)CCCn2c(=O)c3ccccc3n(Cc3ccc(F)cc3Cl)c2=O)cc1OC | 1.56 | – |
| CCCc1nc2ccccc2c(=O)n1/N=C/c1ccc(O)c(O)c1 | 1.87 | – |
| Cc1ccc(NC(=O)CSc2nc3ccccc3c3nc(CCn4cncc4C)nn23)cc1F | 3.74 | – |
| CCn1c(SCC(=O)N/N=C/c2ccncc2)nc2ccccc21 | -2.42 | – |
| Cc1ccc(S(=O)(=O)NCCNC(C)c2ccc(Br)cc2)cc1 (configuration not stated) | 0.553 | – |
| CCOc1ccc(NC(=O)N(CCC(C)C)C(C)c2ccco2)cc1 (configuration not stated) | -12.2 | – |
| OC1CCCN(c2ncnc3c2nnn3Cc2c(F)cccc2Cl)C1 (configuration not stated) | -13.1 | – |

| Compound | activity change, negative = inhibition [%] | Potency |
| --- | --- | --- |
| O=C(Cn1c(=O)nc(-c2ccccc2)c2cc(Cl)ccc21)NCc1ccc(Cl)cc1 | 3.37 | – |
| Cc1ccc(S(=O)(=O)c2nc(NCCCn3ccnc3)sc2Cl)cc1 | 1.48 | – |
| CC(NCCc1ccc(S(N)(=O)=O)cc1)C(=O)NCc1ccccc1 (configuration not stated) | 2 | – |
| O=C(CSc1nnc(-c2ccccc2O)o1)NC1CCCCC1 | 1.37 | – |
| Cc1cccc(OCCSc2nc3ccccc3n2CC(=O)N2CCCCC2)c1C | -7.31 | – |
| O=C(C1CCC1)N1CCN(S(=O)(=O)c2ccc([N+](=O)[O-])cc2)CC1 | 3.04 | – |
| COc1ccc(-c2nc(Cn3c(=O)cc(C)c4c(C)nn(-c5ccccc5)c43)c(C)o2)c(OC)c1 | 0.0062 | – |
| COc1ccc(N2C(=O)CCC(C(=O)Nc3ccccn3)C2c2ccc(OC)c(OC)c2)cc1 (configuration not stated) | 1.04 | – |
| NC(=O)C1CCN(C(=O)/C(=C/c2ccco2)NC(=O)c2ccccc2)CC1 | -1.25 | – |
| Brc1ccc(CN2CC[C@H]3C=CCc4cccc(c43)C2)cc1 | -0.129 | – |
| O=C(c1ccc(NS(=O)(=O)c2ccc3[nH]c(=O)[nH]c3c2)cc1)N1CCCCC1 | -2.18 | – |
| CCCCc1cc(=O)oc2c(C)c(OCC(=O)N3CCC(C(N)=O)CC3)ccc12 | 6.74 | – |
| CC(=O)Nc1ccc(/C=N/NC(=O)c2cccs2)cc1 | – | 12 µM (active) |
| CCCN(CCC)CCCNC(=O)Cn1ncc2c3ccccc3n(Cc3ccccc3)c2c1=O | 1.1 | – |
| Cc1c(C(=O)NCc2ccccc2Br)oc2ccc3c(c12)C(=O)CC(C)(C)O3 | – | 1.69 µM (active) |
| COc1ccc(C(=O)Nc2ccccc2C(=O)N/N=C/c2ccccc2OC)cc1 | – | 0.0757 µM (active) |
| COc1cccc(NC(=O)CN(C)CC(=O)Nc2ccc3c(c2)CCC3)c1 | -8.65 | – |
| O=C(NCC1CCCO1)c1ccccc1-c1nc(-c2ccccc2Cl)no1 (configuration not stated) | – | 12 µM (active) |
| CCc1ccc(N2C(=O)CN(S(=O)(=O)CC)CC2(C)C(=O)NC2CCCCC2)cc1 (configuration not stated) | -6.49 | – |
| Cc1ccc(S(=O)(=O)NCC(=O)Nc2ccc3c(c2)OCCO3)cc1 | -1.09 | – |
| CCCCCCn1nnc2sc(-c3ccccc3)cc2c1=O | -2.55 | – |
| COc1ccc(CN2C(=O)C(NC(=O)c3cccc(C)c3)(C(F)(F)F)N=C2c2ccccc2)cc1 (configuration not stated) | -14 | – |
| Cc1ccc2nc(-c3ccccn3)cc(C(=O)Nc3ccc4c(c3)OCO4)c2c1 | -4.26 | – |
| CCOc1ccc(NC(=O)C2CCCN(C(=O)Nc3ccccc3)C2)cc1 (configuration not stated) | -2.4 | – |
| CCOC(=O)c1c(SCC(=O)Nc2cccc(C)c2C)nc(=O)[nH]c1C | 2.11 | – |
| Cc1ccc(C(=O)OCC(=O)NCc2ccc3c(c2)OCO3)s1 | -2.21 | – |

| Compound | activity change, negative = inhibition [%] | Potency |
| --- | --- | --- |
| CC(OC(=O)c1ccccc1NCCO)C(=O)Nc1ccnn1C(C)C (configuration not stated) | 4.05 | – |
| O=C1NNC(c2ccccc2)=N/C1=C\c1ccc(Cl)cc1 | -1.28 | – |
| COc1ccc(C)cc1NC(=O)CCc1c(C)nn(-c2ccc(N3CCOCC3)nn2)c1C | -14.2 | – |
| COc1cc(Br)cc2cc(S(=O)(=O)c3ccccc3)c(=O)oc12 | -12.4 | – |
| COc1ccccc1NC(=O)C1=C(C)NC(=O)NC1c1ccc(C)s1 (configuration not stated) | -1.32 | – |
| CCCn1nc(C(=O)OCc2nc(N)nc(Nc3ccccc3C)n2)c2ccccc2c1=O | -1.32 | – |
| CCc1ccnc(NC(=O)Nc2ccc(OCc3ccccc3)cc2)c1 | -2.87 | – |
| COc1ccc(C(=O)CCc2ccccc2O)c(OC)c1 | – | 12 µM (active) |
| O=C(NCc1ccncc1)C1CCN(C(=O)c2cccc(Cl)c2)CC1 | 2.73 | – |
| COc1ccc(/C=N/OCc2ccccc2C#N)c(OC)c1 | – | 21.3 µM (active) |
| CCOC(=O)Cn1c(=O)n(Cc2ccc(OC)cc2)c(=O)c2cccnc21 | 2.41 | – |
| COc1cccc2cc(-c3nc(Cl)c4c5c(sc4n3)CC(C)CC5)c(=O)oc12 (configuration not stated) | -13.3 | – |
| O=C(NC(=S)Nc1ccc(Cl)cc1Cl)C1CC1 | – | 21.3 µM (active) |
| CCCN(CCC)S(=O)(=O)c1ccc(C(=O)Nc2sc3c(c2C(=O)OC)CCN(CC)C3)cc1 | -4.85 | – |
| COc1cc(NC(=O)CN(C)S(=O)(=O)c2ccc3nc(C)sc3c2)cc(OC)c1 | -2.14 | – |
| Cc1cccc(NC(=O)CSc2nnc(-c3ccco3)o2)c1 | 6.83 | – |
| COc1ccc(Nc2nc(=O)[nH]nc2C)cc1 | 10.5 | – |
| COc1ccc(C(=O)/C=C/c2ccc(OC3CSC3)cc2)cc1 | – | 12 µM (active) |
| Cc1nn(CC(=O)N2CCN(c3cccc(C(F)(F)F)c3)CC2)c(=O)c2cc3sccc3n12 | -8.4 | – |
| COc1cccc(CNC(=O)c2ccc3c(c2)sc2nc(-c4cccc(OC)c4)cn23)c1 | 1.31 | – |
| O=C(NCc1ccccc1)C1CCN(C(=O)Cc2ccccc2)CC1 | 4.44 | – |
| O=C(CNC(=O)c1ccco1)OCC(=O)c1ccccc1 | -3.69 | – |
| CCOC(=O)C1(Cc2ccccc2C)CCCN(C(=O)CN2C(=O)CSC2=O)C1 (configuration not stated) | -15.3 | – |
| Cc1nc2ccccn2c(=O)c1NC(=O)c1cccs1 | -0.785 | – |
